Reference: PubChem BioAssay (NCI)
“And” between values parts separate entries of the source, which are not always exact repeats. Identical values can stand only once. The panel holds about 83,000 compounds, 20% with a hit somewhere; the sample as a whole holds those more often.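 In brief: 96-well plates, 48 h treatment, single concentration, percent growth endpoint.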 The source made the active and inactive calls. How the source made its calls: active means growth percent below 10; inactive means the rest.

Experiments:
Experiment in all cases: NCI-60 one-dose screen, 48 h (100 = growth as untreated, 0 = no growth, -100 = all killed)
Conditions in all cases: 10 µM unless noted
[1] = test system: RPMI-8226 leukemia
[2] = test system: OVCAR-8 ovarian
[3] = test system: OVCAR-5 ovarian
[4] = test system: OVCAR-4 ovarian
[5] = test system: SK-OV-3 ovarian
[6] = test system: IGROV1 ovarian
[7] = test system: HS 578T breast
[8] = test system: NCI/ADR-RES ovarian
[9] = test system: T-47D breast
[10] = test system: BT-549 breast
[11] = test system: MDA-MB-435 melanoma
[12] = test system: MCF7 breast
[13] = test system: HCT-116 colon
[14] = test system: HCC-2998 colon
[15] = test system: KM12 colon
[16] = test system: OVCAR-3 ovarian
[17] = test system: SW-620 colon
[18] = test system: MDA-MB-468 breast

Measured: growth

CC(=O)C[n+]1cccc2c3ccccc3ccc21
inactive: [1] 64% | [2] 81.5% | [3] 103% | [4] 63.8% | [5] 96.1% | [6] 95.2% | [7] 102% | [8] 107% | [9] 77.2% | [10] 107% | [11] 84.6% | [12] 77.7% | [13] 87.4% | [14] 114% | [15] 88.2%

COc1ccc2c(c1)N=c1c-2cc2c(O)[nH]c(=S)n2c1=O
inactive: [1] 62.6% | [2] 53.2% | [3] 53.5% | [4] 86.9% | [5] 53.3% | [6] 50% | [16] 33.8% | [7] 21.5% | [8] 26.7% | [9] 46.4% | [10] 32.4% | [17] 47.4% | [12] 34.6% | [13] 28.6% | [14] 60.1% | [15] 42.7%
active: [11] 2.49% | [18] -25.9%

O=C(Cc1c(-c2cccc([N+](=O)[O-])c2)n(-c2ncnc3c2c(-c2ccccc2)c(-c2ccccc2)n3Cc2ccccc2)[nH]c1=O)c1ccc(Cl)c(Cl)c1
inactive: [1] 12.6% | [2] 34.3% | [3] 66.8% | [4] 31.6% | [5] 72.2% | [6] 33.8% | [16] 46.5% | [7] 20.2% | [8] 51.6% | [10] 63.7% | [11] 19.9% | [17] 56.1% | [12] 24.7% | [13] 32.3% | [14] 26.7% | [15] 24.7%
active: [9] 0.846% | [18] -10.4%

N#CC1=C(c2ccco2)Nc2c(c(-c3ccccc3)nn2-c2ccccc2)C12C(=O)Nc1ccc(Cl)cc12 (centres undefined)
active: [2] -29.1% | [4] 9.94% | [16] -27.2% | [7] -22.9% | [8] -3.42% | [13] -73.1%
inactive: [1] 49.8% | [3] 53.5% | [5] 55.3% | [6] 39.2% | [9] 26.6% | [10] 15.4% | [11] 53.7% | [17] 15.9% | [12] 21.3% | [14] 64.8% | [18] 42.3%

CC(=O)Nc1cccc(-n2c(COc3ccc(Br)cc3)nc3ccccc32)c1
inactive: [1] 87.2% and 107% | [2] 113% and 114% | [3] 105% and 109% | [4] 88.1% and 101% | [5] 76.5% and 107% | [6] 90.7% and 111% | [16] 96.9% and 97.7% | [7] 78.2% and 106% | [8] 89.3% and 104% | [9] 88.5% and 109% | [10] 109% and 97.2% | [11] 107% and 103% | [17] 97.9% and 103% | [12] 82.3% and 97.2% | [13] 101% and 102% | [14] 129% and 112% | [15] 103% and 101% | [18] 81.7% and 102%

Cc1[nH]nc2ccc3nc(-c4cnn(CCO)c4)c4c(c3c12)CCCC4
inactive: [1] 33.8% | [2] 48.7% | [3] 90.4% | [4] 63.1% | [6] 44.5% | [16] 90.2% | [8] 73.5% | [9] 34.5% | [10] 46.3% | [11] 18.7% | [17] 29% | [12] 52.6% | [13] 33.8% | [14] 45.6% | [15] 18.8%
active: [5] 9.64% | [7] -2.52% | [18] -0.783%

Cc1nc2sccn2c1-c1nnc(SCc2ccccc2)o1
inactive: [1] 79.1% | [2] 96.5% | [3] 90.2% | [4] 79.8% | [5] 97.9% | [6] 92% | [16] 117% | [7] 107% | [8] 78.1% | [9] 74.5% | [10] 119% | [11] 97.4% | [12] 74.2% | [13] 91.6% | [14] 103% | [15] 98.5% | [18] 52%

COc1ccc(C2=Nc3c(N)nc(N)nc3NC(c3ccc(Oc4nc(Nc5ccc(F)cc5)nc(N(C)C)n4)c(OC)c3)C2)cc1 (centres undefined)
active: [18] 8.9%
inactive: [1] 36.2% | [2] 81.7% | [3] 108% | [4] 48.4% | [5] 93.2% | [6] 63.5% | [16] 82.5% | [7] 37.6% | [8] 62.7% | [9] 70.3% | [10] 66.2% | [11] 81.9% | [17] 76.6% | [12] 38.8% | [13] 44.2% | [14] 80.1% | [15] 74.9%

CCc1ccccc1NC(=O)N/C(N)=N/c1nc2ccccc2s1
active: [2] -26.6% | [3] 0.307% | [5] 7.32% | [16] -30.2% | [8] -30.4% | [10] -12% | [11] -46.7% | [13] -26.2% | [14] 3.52% | [15] -3.54% | [18] -21.2%
inactive: [1] 15.7% | [4] 16.7% | [6] 20% | [7] 27.1% | [17] 21.3% | [12] 11%

COc1ccc(-c2nc3ccccc3n2CC(=O)N=Nc2c(O)[nH]c3ccc(OC)cc23)cc1
active: [2] 6.22% | [9] -72.5% | [13] 1.32%
inactive: [1] 52% | [3] 86.8% | [4] 50.8% | [5] 104% | [6] 45.7% | [7] 30.3% | [8] 48% | [11] 26.3% | [17] 48.6% | [12] 58.1% | [14] 114% | [15] 85% | [18] 52.4%

O=C(CSc1nc2sc3c(c2c(=O)n1-c1ccc(Cl)cc1)CCCC3)NNC(=O)c1ccc(F)cc1
inactive: [1] 83.2% | [2] 35.4% | [3] 73.8% | [4] 83.9% | [5] 90.5% | [6] 63.3% | [16] 119% | [7] 79.9% | [8] 77.6% | [9] 74% | [10] 67.3% | [11] 98.2% | [17] 91% | [12] 61.9% | [13] 78.3% | [14] 113% | [15] 101% | [18] 95%

COC(=O)c1c(C(=O)OC)c2ccc3c4ccccc4ccc3n2c1C(=O)C(C)Br (centres undefined)
inactive: [2] 15.6% | [3] 75.7% | [4] 41.4% | [5] 81.9% | [6] 42.2% | [16] 16.7% | [7] 65.6% | [8] 37.5% | [9] 36.5% | [11] 10.3% | [13] 14% | [14] 67.9% | [15] 91.5% | [18] 50.7%
active: [1] 3.26% | [17] 9.86% | [12] 6.04%

CN1CCN(C(=O)Oc2cc3c(c4ccccc24)[C@H](CCl)CN3C(=O)c2cc3cc(OCCCN4CCC4)ccc3[nH]2)[C@H]2CSSC[C@H]21
active: [1] -31.2% | [2] -13.1% | [3] -19.6% | [4] -1.62% | [5] -16.5% | [6] 4.39% | [16] -10.9% | [7] -7.11% | [8] -29.2% | [9] -12.9% | [10] -36.8% | [11] -70.2% | [17] 4.18% | [12] 3.7% | [13] 6.44% | [14] -47% | [15] 2.01% | [18] -78.4%

COc1ccc(NC(=O)CSc2nnc(-c3ccc(-c4nc5ccc(Cl)cc5[nH]4)cc3)o2)cc1
active: [2] 2.41% | [13] 9.94%
inactive: [1] 46.3% | [3] 59.8% | [4] 33.8% | [5] 55% | [6] 59.6% | [16] 41% | [7] 24.7% | [8] 48% | [9] 75.9% | [11] 17.8% | [17] 20.3% | [12] 42.2% | [14] 109% | [15] 29.6% | [18] 86.2%

Cn1cc(-c2cc(N)n3nc(-c4c[nH]c5ccccc45)cc3n2)c2cc(Cl)ccc21
active: [1] -7.08% | [2] -63.7% | [3] -65.9% | [4] -29.3% | [5] -61.4% | [6] -65.5% | [16] -52.5% | [7] -21.2% | [8] -12.8% | [9] -77.5% | [10] -3.57% | [11] -51.7% | [17] -84.9% | [12] -70.3% | [13] -73.4% | [14] -80% | [18] -83.2%
